Structures are written as SMILES. “And” between values parts separate entries of the source, which are not always exact repeats. Equal values may be shown once. About 83,000 compounds went through this panel and 20% of them were active in at least one assay; those are over-represented in the sample as a whole.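 Testing used 96-well plates and a 48-hour single-concentration exposure. Example: -40 means 40% of the starting cells died.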 The source made the active and inactive calls. Rule for the calls: active = growth percent below 10; inactive = the rest.

What all share (assay): NCI-60 one-dose screen, 48 h (100 = growth as untreated, 0 = no growth, -100 = all killed)
Holding throughout (conditions): 10 µM unless noted

Experiment [1] concerns HCT-15 colon.
In experiment [2] the test system is HT29 colon.
Experiment [3] has as its system SNB-75 CNS.
In experiment [4] the test system is SNB-19 CNS.
Experiment [5] concerns PC-3 prostate.
The subject of experiment [6] is SK-MEL-5 melanoma.
Experiment [7] relates to UACC-62 melanoma.
The subject of experiment [8] is LOX IMVI melanoma.
In experiment [9] the test system is SK-MEL-28 melanoma.

For the compound `N#CC1=C(c2cccs2)Nc2c(c(-c3ccccc3)nn2-c2ccccc2)C12C(=O)Nc1ccccc12` (stereo unspecified), the growth in experiment [1] was 11.9% (inactive); in experiment [2], 6.67% (active); in [3], 60.5% (inactive); in experiment [4] it was 25.4% (inactive); in experiment [5], 6.98% (active); in [6] it was 23.9% (inactive). The growth was 48.5% (inactive) in [7], 61.6% (inactive) in experiment [8] and 15.2% (inactive) in [9].
Regarding `COc1ccc(-c2nc3ccccc3n2CC(=O)N=Nc2c(O)[nH]c3ccc(Br)cc23)cc1`, the growth is 58.1% (inactive) in experiment [1]; 45.4% (inactive) in experiment [2]; 66.8% (inactive) in experiment [3]; 89.3% (inactive) in [4]; 76.7% (inactive) in experiment [5]; 67.4% (inactive) in experiment [6]. Also, the growth in experiment [7] is 72.1% (inactive); in [8], 74.4% (inactive); in [9], 97.8% (inactive).
As for `Clc1ccc(CNc2nc(SCCN3CCOCC3)nc3c2cnn3CC(Cl)c2ccc(Br)cc2)cc1` (stereo unspecified), the growth is 1.95% (active) in experiment [1]; -51.5% (active) in [2]; 76.2% (inactive) in experiment [3]; 50.4% (inactive) in experiment [4]; 34.3% (inactive) in [5]; 42.3% (inactive) in experiment [6]. Besides, the growth was 57.5% (inactive) in [7], 30.9% (inactive) in [8] and 56.2% (inactive) in experiment [9].
Consider `CCN1CCN(Cc2ccc(C(=O)Nc3cccc(Nc4ccc5c(OC)cccc5n4)c3)cc2C(F)(F)F)CC1`, for which the growth in experiment [1] is -83.3% (active); in experiment [2], -67.6% (active); in experiment [3] it was -89.7% (active); in experiment [4], -99.7% (active); in [5], -38.6% (active); in [6], -99.2% (active). Besides, the growth was -95.1% (active) in experiment [7], -92.1% (active) in experiment [8] and -100% (active) in experiment [9].
As to `Cc1ccc(C(=O)Nc2cccc(C(=O)NC(=S)Nc3ccc(S(N)(=O)=O)cc3)c2)cc1`, the growth in experiment [1] was 80.5% (inactive); in [2], 85.1% (inactive); in experiment [3], 50.5% (inactive); in experiment [4], 83.1% (inactive); in experiment [5], 78.9% (inactive); in [6], 49.8% (inactive). The growth is 69.4% (inactive) in experiment [7], 78.8% (inactive) in experiment [8] and 79.8% (inactive) in experiment [9].
On to `O=C1C=CC(=CC=C2N(Cc3ccc4ccccc4c3)c3ccccc3N2Cc2ccc3ccccc3c2)C=C1`, for which the growth in experiment [1] is 94.7% (inactive) and 95.3% (inactive); in experiment [2], 15.1% (inactive) and 13.2% (inactive); in experiment [3], 39.6% (inactive) and 26.9% (inactive); in experiment [4], 8.3% (active) and 11.1% (inactive); in experiment [5], 18.6% (inactive) and 16.6% (inactive); in experiment [6], -64.3% (active) and -51.3% (active). The growth in experiment [7] was 2.32% (active) and 11.9% (inactive); in experiment [8], 14.8% (inactive) and 19.6% (inactive); in experiment [9], 16.7% (inactive) and 20.5% (inactive).
As to `O=C(Nc1ccc(-c2ccc3c(c2)NC(=O)/C3=C\c2ccc[nH]2)cc1)Nc1ccc(Cl)c(Cl)c1`, the growth in experiment [1] is 41.4% (inactive); in experiment [2], 10.7% (inactive); in experiment [3], 52.1% (inactive); in experiment [4] it was 67.5% (inactive); in [5] it was 64.7% (inactive); in experiment [6], 74.7% (inactive). In addition, the growth in experiment [7] is 42.4% (inactive); in experiment [8], 26.2% (inactive); in [9] it was 64.2% (inactive).
Regarding `COC(=O)c1cc(C(=O)C(Br)Br)n2c1ccc1c3ccccc3ccc12`, the growth in experiment [1] was 34.2% (inactive); in experiment [2] it was 63.1% (inactive); in experiment [3] it was 66.4% (inactive); in [4] it was 58.6% (inactive); in experiment [5], 56.3% (inactive); in experiment [6], 61.7% (inactive). Also, the growth was 51.8% (inactive) in experiment [7], 41.4% (inactive) in experiment [8] and 105% (inactive) in experiment [9].
On to `O=C1c2cccc3c(N4CCN(Cc5ccccc5)CC4)ccc(c23)C(=O)N1c1cccc(-c2nn(-c3ccccc3)cc2-c2nc3ccccc3s2)c1`, for which the growth in experiment [1] is 110% (inactive); in experiment [2] it was 115% (inactive); in experiment [3], 84.3% (inactive); in experiment [4], 103% (inactive); in experiment [5] it was 88.1% (inactive); in experiment [6] it was 102% (inactive). For the same compound, the results for the growth in experiment [7], in experiment [8] and in experiment [9] were 94.6% (inactive), 97.9% (inactive) and 106% (inactive), respectively.
With `CN(C)C(=O)c1cc(-c2ccc3ncnc(N4CCc5cc(F)c(Cl)cc54)c3c2)cnc1N`, the growth was -70.8% (active) in experiment [1]; -68.6% (active) in [2]; -28.8% (active) in [3]; -19.8% (active) in [4]; 0.623% (active) in [5]; -98.9% (active) in experiment [6]. The growth was -83.7% (active) in experiment [7], -69.3% (active) in experiment [8] and 0.025% (active) in [9].
Consider `N#Cc1cc(-c2ccnc(Nc3ccc(N4CCN(C5COC5)CC4)cc3)n2)ccc1N1CCCC1`, for which the growth in experiment [1] was 41.9% (inactive); in experiment [2] it was 18.6% (inactive); in experiment [3], 15.7% (inactive); in experiment [4], 117% (inactive); in [5] it was 64.4% (inactive); in [6], 62.2% (inactive). Further, the growth in experiment [7] is 87.1% (inactive); in experiment [8] it was 40% (inactive); in experiment [9] it was 77.2% (inactive).
For `COc1ccc2c(c1)C(Sc1ccc(Br)cc1)c1c(nc(N)c(C#N)c1N)O2` (stereo unspecified), the growth in experiment [1] is 76.3% (inactive); in [2] it was 91.1% (inactive); in experiment [3], 80.4% (inactive); in [4], 80.6% (inactive); in [5], 48.2% (inactive); in [6], 85.6% (inactive). The growth is 76.4% (inactive) in experiment [7], 16.7% (inactive) in [8] and 104% (inactive) in experiment [9].
In the case of `O=C1Nc2ccccc2/C1=C/C(=O)c1cc2ccccc2oc1=O`, the growth in experiment [1] was 30.3% (inactive); in experiment [2], 110% (inactive); in experiment [3] it was 126% (inactive); in experiment [4], 101% (inactive); in [5], 95.1% (inactive); in experiment [6], 99.9% (inactive). In addition, the growth is 88.9% (inactive) in experiment [7], 91% (inactive) in [8] and 36.7% (inactive) in [9].
On to `COc1ccc(OC)c(Cn2cc(C#N)c(N)c2C(=O)c2ccc(Br)cc2)c1`, for which the growth in experiment [1] is 26.2% (inactive); in [2] it was 4.97% (active); in experiment [3], 50.4% (inactive); in experiment [4], 55.3% (inactive); in experiment [5], 66% (inactive); in experiment [6], 26.6% (inactive). Besides, the growth is 29.9% (inactive) in [7], 49.6% (inactive) in [8] and 54.3% (inactive) in experiment [9].

Source of the values: PubChem BioAssay (NCI).
